# According to the supplement of paper PMC9446081:
# About 220 (0.56%) of roughly 39,000 compounds showed activity. For the sample, actives were picked, then their nearest neighbours and some compounds at random. Values without a mark were called inactive.
# Tested on: Escherichia coli K-12 BW25113
# Assay: relative growth (OD600 normalised to plate interquartile mean) (fraction); higher = less growth inhibition, active = 0.2 or less
# Conditions: 50 µM; LB; incubation time: overnight (16-24 h)
# 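Further: Wild-type cells incubated without shaking, value is the mean of two biological replicates.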
row,SMILES,relative growth
1,CC(C)(ON=C(C(=O)NC1C(=O)N2C(C(=O)[O-])=C(C[n+]3ccccc3)CSC12)c1csc(N)n1)C(=O)O (stereo not drawn),0.0511 (active)
2,C[C@@H]1CN([C@H](C)CO)C(=O)c2cc(NC(=O)Nc3ccc(F)cc3)ccc2O[C@@H]1CN(C)S(=O)(=O)c1cn(C)cn1,1.01
3,CC1COc2c(C3(N)CC3)c(F)cc3c(=O)c(C(=O)O)cn1c23.CS(=O)(=O)O (stereo not drawn),0.0476 (active)
4,Cc1ccc(-c2ccc3c(c2)O[C@@H](CN(C)Cc2cncnc2)[C@H](C)CN([C@H](C)CO)S3(=O)=O)cc1,1.01
5,Oc1ccccc1/N=C/c1ccncc1,0.953
6,COc1ccc(CN(C)C[C@H]2OCCCC[C@H](C)Oc3ccc(NS(=O)(=O)c4ccc(C)cc4)cc3C(=O)N([C@H](C)CO)C[C@@H]2C)cc1,1
7,CC(C)NC(=O)N(C)C[C@@H]1Oc2c(NC(=O)C3CCOCC3)cccc2C(=O)N([C@@H](C)CO)C[C@H]1C,0.977
8,Cc1ccc(S(=O)(=O)N(C)C[C@@H]2OCCCC[C@@H](C)Oc3ccc(NC(=O)Nc4c(C)noc4C)cc3C(=O)N([C@H](C)CO)C[C@@H]2C)cc1,1
9,CCCCCCO[C@@H](C)c1cccc(-c2csc(NC(=O)c3cc(Cl)c(/C=C(\C)C(=O)O)c(Cl)c3)n2)c1OC,0.777
10,C[C@H]1CN([C@@H](C)CO)C(=O)c2cc(NC(=O)Cc3ccccc3)ccc2O[C@@H]1CN(C)S(=O)(=O)c1cccs1,0.993
11,Cc1cn(C2CC(N=[N+]=[N-])C(CO)O2)c(=O)[nH]c1=O (stereo not drawn),0.0449 (active)
12,C[C@@H]1CN([C@H](C)CO)C(=O)CCCn2cc(nn2)CO[C@@H]1CN(C)Cc1ccc2c(c1)OCCN2C,1.02
13,Cc1nnsc1-c1onc(C)c1C(N)=O,0.866
14,O=C1OC(CN2CCOCC2)CN1N=Cc1ccc([N+](=O)[O-])o1 (stereo not drawn),0.575
15,CC1(C)SC2C(NC(=O)COc3ccccc3)C(=O)N2C1C(=O)[O-].[K+] (stereo not drawn),0.598
16,CC1=C(C(=O)NCCCN2CCN(c3ccc(F)cc3)CC2)C2(CCN(Cc3ccccc3)CC2)OC1=O,0.567
17,Cc1noc(C)c1S(=O)(=O)N(C)C[C@@H]1OCCCC[C@H](C)Oc2ccc(NC(=O)Nc3ccc(F)cc3)cc2C(=O)N([C@H](C)CO)C[C@@H]1C,1
18,COC1(NC(=O)C(C(=O)[O-])c2ccc(O)cc2)C(=O)N2C(C(=O)[O-])=C(CSc3nnnn3C)COC21.[Na+].[Na+] (stereo not drawn),0.0483 (active)
19,COc1ccc(NC(=O)Nc2ccc3c(c2)C(=O)N([C@H](C)CO)C[C@@H](C)[C@@H](CN(C)S(=O)(=O)c2cccs2)OCCCC[C@@H](C)O3)cc1,1.02
20,O=C(O)c1ccc2c(c1)OCO2,0.853
21,COc1cccc(S(=O)(=O)Nc2ccc3c(c2)[C@@H]2C[C@@H](CC(=O)N4CCCCC4)O[C@@H](CO)[C@@H]2O3)c1,0.993
22,CC[C@@H](C)CCCCC(=O)N[C@@H](CCN)C(=O)N[C@H](C(=O)N[C@@H](CCN)C(=O)N[C@H]1CCNC(=O)[C@H]([C@@H](C)O)NC(=O)[C@H](CCN)NC(=O)[C@H](CCN)NC(=O)[C@H](CC(C)C)NC(=O)[C@@H](Cc2ccccc2)NC(=O)[C@@H](CCN)NC1=O)[C@@H](C)O,0.0424 (active)

row,SMILES,relative growth
1,Nc1ccccc1OCc1ccccc1,0.955
2,C[C@@H]1CN([C@@H](C)CO)S(=O)(=O)c2ccc(C#CC(C)(C)O)cc2O[C@@H]1CN(C)Cc1ccccc1,1
3,CCNC(=O)C[C@@H]1CC[C@H]2[C@H](COc3ccc(NS(=O)(=O)c4ccccc4C)cc3C(=O)N2C)O1,0.981
4,COC1=C(N)C(=O)c2nc(-c3nc(C(=O)O)c(C)c(-c4ccc(OC)c(OC)c4O)c3N)ccc2C1=O,0.038 (active)
5,Cc1ccc(S(=O)(=O)N(C)C[C@H]2Oc3c(NC(=O)c4cnccn4)cccc3C(=O)N([C@H](C)CO)C[C@@H]2C)cc1,0.975
6,CC=CC1=C(C(=O)O)N2C(=O)C(NC(=O)C(N)c3ccc(O)cc3)C2SC1 (stereo not drawn),1.08
7,Oc1c(I)cc(Cl)c2cccnc12,0.463
8,COc1ccc(S(=O)(=O)N(C)C[C@@H]2OCCCC[C@H](C)Oc3ccc(NC(=O)Nc4cccc5ccccc45)cc3C(=O)N([C@H](C)CO)C[C@H]2C)cc1,0.966
9,CON=C(C(=O)NC1C(=O)N2C(C(=O)O)=C(C[N+]3(C)CCCC3)CSC12)c1csc(N)n1.[Cl-] (stereo not drawn),0.0437 (active)
10,NCc1ccccc1CC(=O)NC1C(=O)N2C(C(=O)O)=C(CSc3nnnn3CC(=O)O)CSC12 (stereo not drawn),0.0453 (active)
11,COc1ccc(S(=O)(=O)N(C)C[C@H]2OCCCC[C@H](C)Oc3ccc(NS(=O)(=O)c4cn(C)cn4)cc3C(=O)N([C@@H](C)CO)C[C@@H]2C)cc1,1
12,C[C@H]1CN([C@@H](C)CO)C(=O)c2cc(NS(=O)(=O)c3cn(C)cn3)ccc2O[C@H]1CN(C)Cc1ccc(C(=O)Nc2ccccc2N)cc1,1.04
13,O=C(NC(CO)C(O)c1ccc([N+](=O)[O-])cc1)C(Cl)Cl (stereo not drawn),0.0428 (active)
14,CCn1cc(C(=O)O)c(=O)c2cnc(N3CCNCC3)nc21,0.05 (active)
15,O=C(NO)c1ccc(C(=O)N/N=C/[C@H](O)[C@@H](O)[C@H](O[C@@H]2O[C@H](CO)[C@H](O)[C@H](O)[C@H]2O)[C@H](O)CO)cc1,0.996
16,CCc1nc2ccc(C(=O)Nc3cccc(OC)c3)cn2c1N(CC)Cc1cccc(Br)c1,1.01
17,COCCNC(=O)C[C@@H]1C[C@@H]2c3cc(NS(C)(=O)=O)ccc3O[C@@H]2[C@H](CO)O1,1
18,C[C@@H]1CN([C@@H](C)CO)C(=O)c2cc(N(C)C)ccc2O[C@@H](C)CCCCO[C@@H]1CN(C)C(=O)Nc1ccc(C(F)(F)F)cc1,0.928
19,CCCCCCCCCCCCC[N+](C)(C)Cc1ccccc1.O.[Cl-],0.0544 (active)
20,Nc1ccc(OCC(=O)N2CCOCC2)cc1,1.03
21,CC(=O)N(C)C[C@@H]1Oc2ncc(C#C[C@@H](C)O)cc2C(=O)N([C@@H](C)CO)C[C@H]1C,1.01
